Source: PubChem (Johns Hopkins Ion Channel Center)
ANO1 activ – TMEM16A chloride channel activators or potentiators, primary screen, cell-based, HTS; Anoctamin-1 (Mus musculus), Q8BHY3; 0.3% of 340,000 active; HEK293 TMEM16A/YFP-H148Q/I152L, iodide quench fluorescence; stronger effect = lower value; B-score at 10 µM; AID 623877, 2012;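 active = fluorescence-ratio B-score plate-corrected deviation score at least 3 library SD below zero, with starting fluorescence score within 5 deviations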;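 also: channel opened by trigger with iodide after compound preincubation; score built on the fluorescence ratio of max minus min over baseline; more negative score means more quench and so TMEM16A activation or potentiation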
CHT PAM – CHT positive allosteric modulators, primary screen, cell-based, membrane potential dye, choline EC20; CHT-expressing cells; stronger effect = higher value; LV-AA mutant CHT in HEK293 cells; B-score at 10 µM; 0.49% of 310,000 active; AID 488977, 2010;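 active = initial fluorescence not abnormally high and integrated response B-score, plate-corrected, over 3 SD above library mean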
Target sequence (Q9GZV3 whole entry, looked up): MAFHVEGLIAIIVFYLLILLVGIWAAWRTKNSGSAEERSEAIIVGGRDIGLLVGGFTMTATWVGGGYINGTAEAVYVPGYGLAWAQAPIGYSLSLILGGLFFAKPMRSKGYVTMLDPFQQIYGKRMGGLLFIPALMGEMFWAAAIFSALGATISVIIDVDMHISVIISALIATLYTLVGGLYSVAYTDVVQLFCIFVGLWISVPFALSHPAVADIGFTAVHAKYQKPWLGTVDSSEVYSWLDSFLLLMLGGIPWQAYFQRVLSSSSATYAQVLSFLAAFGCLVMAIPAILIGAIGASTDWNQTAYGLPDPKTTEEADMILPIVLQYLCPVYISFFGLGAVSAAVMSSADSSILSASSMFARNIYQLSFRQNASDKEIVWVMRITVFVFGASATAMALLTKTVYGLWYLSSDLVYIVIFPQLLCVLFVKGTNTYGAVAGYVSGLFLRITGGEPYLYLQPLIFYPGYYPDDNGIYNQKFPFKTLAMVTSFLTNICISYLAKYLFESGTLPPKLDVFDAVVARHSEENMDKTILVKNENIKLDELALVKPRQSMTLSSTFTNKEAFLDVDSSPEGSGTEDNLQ
CHT inh – inhibitors of human choline transporter CHT | 0.86% of 310,000 active | High affinity choline transporter 1 (Homo sapiens), Q9GZV3 | CHT-expressing cells, membrane potential dye, choline response; stronger effect = lower value | B-score at 10 µM | AID 488975, 2010;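 active = B-score over 3 SD under the library average, and starting fluorescence ratio not unusually high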;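 also: choline stimulus applied at its EC90 after an EC20 pre-addition; B-score computed on integrated fluorescence ratio after choline addition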
ANO1 block – TMEM16A chloride channel inhibitors, primary screen, cell-based, HTS | normalized B-score (activity score, 25-100; higher = stronger inhibition) at 10 µM | Anoctamin-1 (Mus musculus), Q8BHY3 | HEK293 TMEM16A/YFP iodide influx fluorescence, ionomycin | 1.2% of 310,000 active;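 active = ratio plate-corrected score three or more library SD toward inhibition, starting fluorescence score within five deviations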;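 also: score derived from kinetic fluorescence span divided by baseline fluorescence per well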
CHT block conf – CHT inhibitors, confirmation, cell-based, membrane potential dye, duplicate; shares compounds with CHT inh; 70% of 2,400 active; CHT activity remaining % of control (stronger effect = lower value), % at 10 µM; CHT-expressing cells, choline membrane potential dye; LV-to-AA substituted CHT, HEK293 cells;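 active = choline transporter activity left, mean of duplicates at 10 µM, below buffer-only control mean minus 3 SD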;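 also: depolarization triggered by choline at its EC90 following an EC20 pre-addition; 0% = hemicholinium-3 full block and 100% = buffer-only control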
HEK293 MPD ctr – membrane potential effects in parental HEK293, counter-screen for CHT inhibitor project, cell-based, membrane potential dye | shares compounds with CHT inh | choline response; active = decrease or increase beyond buffer ±3SD | membrane potential ratio readout (active if shifted either direction beyond buffer ±3SD; no single direction) at 10 µM | 4% of 2,400 active;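 also: parental cells lack the transporter so any hit is non-specific; ratio is peak minus trough fluorescence over baseline after EC90 choline challenge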
Numbers without * were called inactive. Rows were chosen to be rich in hits. Some 2.3% of all compounds tested hit in one or more screens of this group.

`O=C(Nc1cccc(Cl)c1)Nn1cnnc1` gave ANO1 activ inactive, CHT PAM inactive, CHT inh inactive and ANO1 block inactive.
Screening O=[N+]([O-])c1ccc(O)c(C2=NNC(c3ccccc3F)C2)c1 (centres undefined) returned ANO1 activ inactive, CHT PAM inactive, CHT inh -10*, ANO1 block 100*, CHT block conf 20%* and HEK293 MPD ctr inactive.
O=C(c1cc2c([nH]c1=O)CCCC2)N1CCc2c([nH]c3ccccc23)C1c1ccccc1F (centres undefined) was read as ANO1 activ inactive, CHT PAM inactive, CHT inh -12*, ANO1 block inactive, CHT block conf 30%* and HEK293 MPD ctr inactive.
Screening CCSc1cc(N2CCCC2)nc(-c2ccccc2)n1 returned ANO1 activ inactive, CHT PAM inactive, CHT inh inactive and ANO1 block inactive.
`CC1CCC(=O)N(CCOc2ccccc2)CC1` (centres undefined) gave ANO1 activ inactive, CHT PAM inactive, CHT inh inactive and ANO1 block inactive.
`CCCc1nnc(SCC(=O)NC2CCCC2)n1CCOC` gave ANO1 activ inactive, CHT PAM inactive, CHT inh inactive and ANO1 block inactive.
For Cn1c(NC(=O)CCC2CCCCC2)cc(=O)n(C)c1=O the results were ANO1 activ inactive, CHT PAM inactive, CHT inh -6.4*, ANO1 block inactive, CHT block conf inactive and HEK293 MPD ctr inactive.
CCn1c(SCc2nc(-c3ccc(OC)c(OC)c3)no2)nnc1-c1cccs1 was read as ANO1 activ inactive, CHT PAM inactive, CHT inh -8.6*, ANO1 block inactive, CHT block conf 42%* and HEK293 MPD ctr inactive.
Screening COc1ccc(CCNC(=O)c2cc(-c3ccccc3)c(N3CCOCC3)s2)cc1OC returned ANO1 activ inactive, CHT PAM inactive, CHT inh inactive and ANO1 block inactive.
`CCN(CC)C(=O)c1ccc(COc2ccccc2Br)o1` gave ANO1 activ inactive, CHT PAM inactive, CHT inh -8.2*, ANO1 block inactive, CHT block conf 58%* and HEK293 MPD ctr inactive.
Screening COc1cc(OC)c2c(-c3ccccc3)cc(=O)oc2c1C(CCN1CCCC(C)C1)c1ccc(N(C)C)cc1 (centres undefined) returned ANO1 activ inactive, CHT PAM inactive, CHT inh -6*, ANO1 block inactive, CHT block conf 54%* and HEK293 MPD ctr inactive.
For Cn1c(=O)c2c(nc(CN3CCOCC3)n2CCc2ccccc2)n(C)c1=O the results were ANO1 activ inactive, CHT PAM inactive, CHT inh -5*, ANO1 block inactive, CHT block conf inactive and HEK293 MPD ctr inactive.
Screening CC(C)CC(=O)Nc1ccc(C(=O)CN2CCC(C)CC2)cc1 returned ANO1 activ inactive, CHT PAM inactive, CHT inh inactive and ANO1 block inactive.
O=C(Nc1ccccc1)c1cc(S(=O)(=O)NCc2ccncc2)ccc1Cl was read as ANO1 activ inactive, CHT PAM inactive, CHT inh inactive and ANO1 block inactive.
Screening CCOC(=O)c1ccc(NC(=S)NNC(=O)C2(C)CC2(Cl)Cl)cc1 (centres undefined) returned ANO1 activ inactive, CHT PAM inactive, CHT inh -6.7*, ANO1 block inactive, CHT block conf inactive and HEK293 MPD ctr inactive.
Screening C/C(=N\N)c1c(-c2ccccc2)c2cc(C)ccc2[nH]c1=O returned ANO1 activ inactive, CHT PAM inactive, CHT inh inactive and ANO1 block inactive.
COc1ccc(Cl)cc1NC(=O)COC(=O)C1CCCCC1 was read as ANO1 activ inactive.
COc1cc2c(cc1OC)-c1cc(NC3CCCCCC3)nc(=O)n1CC2 was read as ANO1 activ inactive, CHT PAM inactive, CHT inh -5.1*, ANO1 block inactive, CHT block conf 23%* and HEK293 MPD ctr inactive.
For CCOC(=O)C1(CCCc2ccccc2)CCN(C(=O)CCCn2cncn2)CC1 the results were ANO1 activ inactive, CHT PAM inactive, CHT inh -5*, ANO1 block inactive, CHT block conf inactive and HEK293 MPD ctr inactive.
For COc1ccc([N+](=O)[O-])c(S(=O)(=O)c2ccc(Cl)cc2)n1 the results were ANO1 activ inactive, CHT PAM inactive, CHT inh -6.6*, ANO1 block inactive, CHT block conf 48%* and HEK293 MPD ctr inactive.
Screening N=c1c2c(n(Cc3ccccc3)c3c1CCC3)CCC2 returned ANO1 activ inactive, CHT PAM inactive, CHT inh inactive and ANO1 block inactive.
O=C(NCc1nc(-c2ccccc2)cs1)c1ccccc1 was read as ANO1 activ inactive, CHT PAM inactive, CHT inh -6.5*, ANO1 block inactive, CHT block conf 71%* and HEK293 MPD ctr inactive.
Screening O=C(NCC(c1ccco1)N1CCCC1)c1cccc(NS(=O)(=O)c2ccc(Br)cc2)c1 (centres undefined) returned ANO1 activ inactive, CHT PAM inactive, CHT inh inactive and ANO1 block inactive.
Screening Cc1ccccc1C=O returned ANO1 activ inactive.
Screening COc1ccc(N2CCN(CC(=O)Nc3c(C)cc(C)cc3C)CC2)cc1 returned CHT PAM inactive, CHT inh -6.1*, ANO1 block inactive, CHT block conf 53%* and HEK293 MPD ctr inactive.
Screening O=C(COc1ccccc1/C=C1\SC(=O)NC1=O)Nc1ccc(F)cc1 returned ANO1 activ inactive, CHT PAM inactive, CHT inh -6.9*, ANO1 block inactive, CHT block conf inactive and HEK293 MPD ctr inactive.
